Test results from the supplement of paper PMC6555819.

Tests used:
Assay in all cases: PBM binding z-score (relative to random genomic background probes); higher = stronger binding; sequences stand for … in GC…GCGATTGACAGCGTAGAATGAAGG
[1] = system: PPARg:RXRa DBDmut IVT, anti-RXR (DBD mutation: RXRa K156A/R161A, NR concentration 270 nM, RXRa partner concentration 90 nM)
In short: (§1)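 Each nuclear receptor dimer, without ligand, was incubated for 1 h on custom Agilent 4×180K protein-binding microarrays. Binding was detected with antibodies against each partner (one per run), and scanned fluorescence was regression-normalized. The binding z-scores are referenced to random human genomic background probes.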

[2] = system: PPARg:RXRa IVT, anti-PPARg (NR concentration 270 nM, RXRa partner concentration 90 nM)
In short: as §1

[3] = system: PPARg DBDmut:RXRa IVT, anti-PPARg (DBD mutation: PPARg1 K132A/R137A, NR concentration 270 nM, RXRa partner concentration 90 nM)
In short: as §1

[4] = system: PPARg DBDmut IVT, anti-PPARg (DBD mutation: PPARg1 K132A/R137A, NR concentration 270 nM)
In short: as §1

[5] = system: PPARg homodimer (NR concentration 180 nM)
In short: as §1

[6] = system: PXR:RXRa (NR concentration 270 nM, RXRa partner concentration 90 nM)
In short: as §1

[7] = system: PXR homodimer (NR concentration 270 nM)
In short: as §1

[8] = system: RARa:RXR (NR concentration 270 nM, RXRa partner concentration 90 nM)
In short: as §1

[9] = system: RARa homodimer (NR concentration 270 nM)
In short: as §1

[10] = system: RARb:RXRa (NR concentration 270 nM, RXRa partner concentration 90 nM)
In short: as §1

Sequence: AGAATGAGGTTATTAAGATCAGAGAATTGCGGTC
- PBM binding z-score [1]: 3.17
- PBM binding z-score [2]: 2.63
- PBM binding z-score [3]: 0.323
- PBM binding z-score [4]: 0.23
- PBM binding z-score [5]: 0.951
- PBM binding z-score [6]: 1
- PBM binding z-score [7]: 0.488
- PBM binding z-score [8]: 1.2
- PBM binding z-score [9]: 0.79
- PBM binding z-score [10]: 1.16

Sequence: TGAATGAGGTTATAAGATCAGGGGACGTTGCAAA
- PBM binding z-score [1]: 1.5
- PBM binding z-score [2]: 1.82
- PBM binding z-score [3]: 0.706
- PBM binding z-score [4]: 0.291
- PBM binding z-score [5]: 0.361
- PBM binding z-score [6]: 0.901
- PBM binding z-score [7]: 0.3
- PBM binding z-score [8]: 1.58
- PBM binding z-score [9]: 0.169
- PBM binding z-score [10]: 1.43

Sequence: TCTGCTAGGTCAGTTGGTCAGCTGACGAGCTGCC
- PBM binding z-score [1]: 2.95
- PBM binding z-score [2]: 3.18
- PBM binding z-score [3]: 1.59
- PBM binding z-score [4]: 1.47
- PBM binding z-score [5]: 0.336
- PBM binding z-score [6]: 0.0252
- PBM binding z-score [7]: -1.5
- PBM binding z-score [8]: 0.0768
- PBM binding z-score [9]: -1.43
- PBM binding z-score [10]: 3.42

Sequence: CCTCCAAGGTCAGCAGGTCAGTGAAAGCGACGTG
- PBM binding z-score [1]: 2.44
- PBM binding z-score [2]: 3.16
- PBM binding z-score [3]: -0.182
- PBM binding z-score [4]: -1.13
- PBM binding z-score [5]: 2.56
- PBM binding z-score [6]: 3.13
- PBM binding z-score [7]: 0.806
- PBM binding z-score [8]: 4.32
- PBM binding z-score [9]: 0.668
- PBM binding z-score [10]: 5.41

Sequence: CCTTACGGGTCATTCCAGGTTATAGCATCGGAGT
- PBM binding z-score [1]: 2.86
- PBM binding z-score [2]: 3.39
- PBM binding z-score [3]: 0.145
- PBM binding z-score [4]: -0.0638
- PBM binding z-score [5]: 1.34
- PBM binding z-score [6]: 5.52
- PBM binding z-score [7]: 0.529
- PBM binding z-score [8]: 3.91
- PBM binding z-score [9]: 0.74
- PBM binding z-score [10]: 3.51

Sequence: CCTAGTTCGTCAGGAGGTCACACACCGGATATGA
- PBM binding z-score [1]: 1.04
- PBM binding z-score [2]: 2.38
- PBM binding z-score [3]: 0.424
- PBM binding z-score [4]: 0.947
- PBM binding z-score [5]: 5.39
- PBM binding z-score [6]: 5.2
- PBM binding z-score [7]: 2.66
- PBM binding z-score [8]: 5.34
- PBM binding z-score [9]: 2.32
- PBM binding z-score [10]: 3.76

Sequence: ACTAGTTGGTCGGCTGAGGTCACACACAATTCGG
- PBM binding z-score [1]: 0.828
- PBM binding z-score [2]: 2.09
- PBM binding z-score [3]: 0.508
- PBM binding z-score [4]: 0.979
- PBM binding z-score [5]: 2.33
- PBM binding z-score [6]: 5
- PBM binding z-score [7]: 2.11
- PBM binding z-score [8]: 4.72
- PBM binding z-score [9]: 1.23
- PBM binding z-score [10]: 3.08

Sequence: TCTAGCAGGCCAGAGCGTCACTCAAGAGGTACGG
- PBM binding z-score [1]: 0.578
- PBM binding z-score [2]: -0.464
- PBM binding z-score [3]: -0.145
- PBM binding z-score [4]: -0.832
- PBM binding z-score [5]: -1.42
- PBM binding z-score [6]: -0.785
- PBM binding z-score [7]: -0.819
- PBM binding z-score [8]: -0.492
- PBM binding z-score [9]: -0.772
- PBM binding z-score [10]: -0.306

Sequence: CCTAATGGGCCAAGGTCATTGATCAGTCAAAGCA
- PBM binding z-score [1]: 2.35
- PBM binding z-score [2]: 2.59
- PBM binding z-score [3]: -0.175
- PBM binding z-score [4]: -0.521
- PBM binding z-score [5]: 2.49
- PBM binding z-score [6]: 3.83
- PBM binding z-score [7]: 1.87
- PBM binding z-score [8]: 3.77
- PBM binding z-score [9]: 0.774
- PBM binding z-score [10]: 3.59

Sequence: CCGACTGCGGCAGAAAGGTTACCATACCATCCGG
- PBM binding z-score [1]: -0.1
- PBM binding z-score [2]: 0.0365
- PBM binding z-score [3]: -0.709
- PBM binding z-score [4]: -0.931
- PBM binding z-score [5]: 0.55
- PBM binding z-score [6]: 1.05
- PBM binding z-score [7]: -0.0131
- PBM binding z-score [8]: 1.42
- PBM binding z-score [9]: -0.186
- PBM binding z-score [10]: 1.29

Sequence: ATCTCTAGGTAAAGTTAGTTCAGTGAATGCAAAT
- PBM binding z-score [1]: 2.54
- PBM binding z-score [2]: 2.3
- PBM binding z-score [3]: 1.03
- PBM binding z-score [4]: 0.811
- PBM binding z-score [5]: 1.08
- PBM binding z-score [6]: 1.65
- PBM binding z-score [7]: 1.25
- PBM binding z-score [8]: 1.12
- PBM binding z-score [9]: 0.947
- PBM binding z-score [10]: 0.74

Sequence: CCTTACGGGTCACTGACAGGTTATAGAATTTGGA
- PBM binding z-score [1]: 3.42
- PBM binding z-score [2]: 3.6
- PBM binding z-score [3]: 1.19
- PBM binding z-score [4]: 0.387
- PBM binding z-score [5]: 2.22
- PBM binding z-score [6]: 3.68
- PBM binding z-score [7]: 0.414
- PBM binding z-score [8]: 4.32
- PBM binding z-score [9]: 1.29
- PBM binding z-score [10]: 3.93

Sequence: CAAACTAGGTCACTGAGGTCAAAGTCCGTGCGTA
- PBM binding z-score [1]: 8.41
- PBM binding z-score [2]: 8.65
- PBM binding z-score [3]: 1.56
- PBM binding z-score [4]: 0.597
- PBM binding z-score [5]: 4.26
- PBM binding z-score [6]: 6.53
- PBM binding z-score [7]: 12.1
- PBM binding z-score [8]: 6.4
- PBM binding z-score [9]: 0.887
- PBM binding z-score [10]: 4.89

Sequence: TCTGCTAGGTCAAAGATGGTCAGCTAATCTGCTA
- PBM binding z-score [1]: 4.67
- PBM binding z-score [2]: 3.96
- PBM binding z-score [3]: 0.246
- PBM binding z-score [4]: 0.394
- PBM binding z-score [5]: 0.4
- PBM binding z-score [6]: 1.59
- PBM binding z-score [7]: -0.802
- PBM binding z-score [8]: 2.44
- PBM binding z-score [9]: -0.95
- PBM binding z-score [10]: 3.83

Sequence: TAGCCTAGGGCATGGGCCAGTATACCACGCGAAC
- PBM binding z-score [1]: -0.924
- PBM binding z-score [2]: 0.59
- PBM binding z-score [3]: -0.344
- PBM binding z-score [4]: -0.519
- PBM binding z-score [5]: -0.284
- PBM binding z-score [6]: -0.477
- PBM binding z-score [7]: -0.557
- PBM binding z-score [8]: 0.0195
- PBM binding z-score [9]: -0.519
- PBM binding z-score [10]: 1.33

Sequence: GCGGCTAGGTCAACTGATGGTCAGCTAAAGCTCG
- PBM binding z-score [1]: 3.34
- PBM binding z-score [2]: 3.06
- PBM binding z-score [3]: -0.724
- PBM binding z-score [4]: -1.01
- PBM binding z-score [5]: 1.76
- PBM binding z-score [6]: 1.59
- PBM binding z-score [7]: -0.666
- PBM binding z-score [8]: 2.84
- PBM binding z-score [9]: -0.107
- PBM binding z-score [10]: 4.36

Sequence: TCTTGTAGATCAAACGTTAAGAAAGCCGAAGCCT
- PBM binding z-score [1]: 2.23
- PBM binding z-score [2]: 0.376
- PBM binding z-score [3]: 0.781
- PBM binding z-score [4]: 0.516
- PBM binding z-score [5]: -0.0553
- PBM binding z-score [6]: 0.00909
- PBM binding z-score [7]: -0.155
- PBM binding z-score [8]: 0.0712
- PBM binding z-score [9]: -0.409
- PBM binding z-score [10]: -0.19

Sequence: ATATGTAGGTTAGCTGGGGTCATACAGACTAGGC
- PBM binding z-score [1]: 6.97
- PBM binding z-score [2]: 6.06
- PBM binding z-score [3]: 1.52
- PBM binding z-score [4]: 1.48
- PBM binding z-score [5]: 2.67
- PBM binding z-score [6]: 6.28
- PBM binding z-score [7]: 3.07
- PBM binding z-score [8]: 5.89
- PBM binding z-score [9]: 1.68
- PBM binding z-score [10]: 3.13

Sequence: TTACCAAGGTGAAGGTCGATGATCCCTCTGTAGA
- PBM binding z-score [1]: 1.53
- PBM binding z-score [2]: 3.14
- PBM binding z-score [3]: -0.416
- PBM binding z-score [4]: -0.0425
- PBM binding z-score [5]: 0.524
- PBM binding z-score [6]: 0.883
- PBM binding z-score [7]: 0.0636
- PBM binding z-score [8]: 1.36
- PBM binding z-score [9]: 0.0108
- PBM binding z-score [10]: 2.11

Sequence: TCTCGGAGGACACGAAGGTCACAGCTTTCCAGAG
- PBM binding z-score [1]: 1.84
- PBM binding z-score [2]: 2.4
- PBM binding z-score [3]: 0.166
- PBM binding z-score [4]: -0.192
- PBM binding z-score [5]: 2.75
- PBM binding z-score [6]: 3.96
- PBM binding z-score [7]: 2.33
- PBM binding z-score [8]: 3.8
- PBM binding z-score [9]: 0.474
- PBM binding z-score [10]: 3.97

Sequence: CTACCAAGGTGAACGAGGTCGTTGATTACTATTC
- PBM binding z-score [1]: 2.17
- PBM binding z-score [2]: 2.89
- PBM binding z-score [3]: 0.126
- PBM binding z-score [4]: -0.713
- PBM binding z-score [5]: 0.838
- PBM binding z-score [6]: 3.54
- PBM binding z-score [7]: 2.67
- PBM binding z-score [8]: 2.7
- PBM binding z-score [9]: 0.278
- PBM binding z-score [10]: 2.3

Sequence: ATACCAAGGTGATCGTGAGGTCCTTGATACTAAC
- PBM binding z-score [1]: 0.257
- PBM binding z-score [2]: 0.989
- PBM binding z-score [3]: 0.0116
- PBM binding z-score [4]: -0.0653
- PBM binding z-score [5]: -0.043
- PBM binding z-score [6]: 0.241
- PBM binding z-score [7]: 0.00841
- PBM binding z-score [8]: 0.662
- PBM binding z-score [9]: 0.0164
- PBM binding z-score [10]: 0.729
